# Reference: PubChem BioAssay (NCI)
# The panel holds about 79,000 compounds, 15% with a hit somewhere; the sample as a whole holds those more often. Unmarked numbers belong to inactive results. Activity calls are given as the source filed them. Rule as the data show it: active = growth inhibition above about 70%; inactive = the rest.
# Assays:
# [1] = NCI Yeast Anticancer Drug Screen. Data for the wt2 strain (AID 169);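 also: 0% = growth of vehicle-treated yeast cultures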; settings: S. cerevisiae wt2 strain growth inhibition, stronger effect = higher value
# How it was run: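 Genetically defined yeast strains from a DNA-repair/cell-cycle panel were used. Compound-exposed yeast growth was measured, and the inhibition was calculated relative to vehicle treatment.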
# [2] = NCI Yeast Anticancer Drug Screen. Data for the sgs1 strain (AID 173);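 also: 0% = growth of vehicle-only control cultures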; settings: S. cerevisiae sgs1 mutant, stronger effect = higher value
# How it was run: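 Relative growth inhibition, referenced to vehicle, was determined in a yeast strain with a defined alteration affecting DNA damage repair or cell cycle control after compound exposure.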
# [3] = NCI Yeast Anticancer Drug Screen. Data for the mlh1 rad18 strain (AID 175); settings: S. cerevisiae mlh1 rad18 strain growth inhibition, stronger effect = higher value
# How it was run: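 In this whole-cell yeast screen, a strain with altered DNA damage repair is challenged with compound, and its growth is measured against matched vehicle-treated controls.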
# [4] = NCI Yeast Anticancer Drug Screen. Data for the rad18 strain (AID 177); settings: S. cerevisiae rad18 mutant growth inhibition, stronger effect = higher value
# How it was run: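 Screen uses a yeast strain with a defined lesion in DNA damage repair; compound effect is read as loss of growth compared to untreated vehicle cultures.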
# [5] = NCI Yeast Anticancer Drug Screen. Data for the rad52 strain (AID 147);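 also: 0% = growth of vehicle-treated control cultures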; settings: S. cerevisiae rad52 mutant growth inhibition, stronger effect = higher value
# How it was run: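 Measured: yeast growth inhibition. System: strain with a defined DNA damage repair alteration. Reference: vehicle-treated control cultures.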
# [6] = NCI Yeast Anticancer Drug Screen. Data for the wt1 strain (AID 149);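 also: 0% = growth of vehicle-treated wt1 cultures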; settings: S. cerevisiae wt1 strain (SPY 50644) growth inhibition, stronger effect = higher value
# How it was run: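 Vehicle-normalised growth inhibition; strain wt1; compound exposure.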
# [7] = NCI Yeast Anticancer Drug Screen. Data for the rad50EPP+ strain (AID 151);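 also: 0% = growth of vehicle-treated control cultures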; settings: S. cerevisiae rad50 mutant strain, stronger effect = higher value
# How it was run: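 One strain with a rad50 alteration (rad50EPP+) was compound-treated, its growth then compared to that of vehicle controls.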
# [8] = NCI Yeast Anticancer Drug Screen. Data for the mgt1 strain (AID 153); settings: S. cerevisiae mgt1 mutant growth inhibition, stronger effect = higher value
# How it was run: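 After exposure of the mgt1 yeast mutant to compound, growth was measured and reported as inhibition compared with vehicle controls.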
# [9] = NCI Yeast Anticancer Drug Screen. Data for the rad50 strain (AID 155);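 also: 0% = growth of vehicle-only cultures of the same strain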; settings: S. cerevisiae rad50 strain growth inhibition, stronger effect = higher value
# How it was run: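 A DNA repair-deficient yeast mutant serves as the test organism; compound-induced growth inhibition is calculated against vehicle-treated cells.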
# [10] = NCI Yeast Anticancer Drug Screen. Data for the mec2-1 strain (AID 157); settings: S. cerevisiae mec2-1 strain, stronger effect = higher value
# How it was run: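 Test agents were screened against the mec2-1 yeast strain, with defined DNA repair or cell cycle alteration. Growth was scored as inhibition against vehicle-only controls.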
# [11] = NCI Yeast Anticancer Drug Screen. Data for the rad14 strain (AID 159);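 also: 0% = growth of vehicle-treated control cultures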; settings: S. cerevisiae rad14 strain growth inhibition, stronger effect = higher value
# How it was run: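 Vehicle-treated cultures served as the baseline for growth inhibition of a DNA repair-mutant yeast strain exposed to each compound.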
# [12] = NCI Yeast Anticancer Drug Screen. Data for the sgs1 mgt1 strain (AID 161);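 also: 0% = growth of cultures given vehicle only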; settings: S. cerevisiae sgs1 mgt1 strain, stronger effect = higher value
# How it was run: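 Read-out: growth inhibition vs vehicle controls. Cells: mutant yeast strain deficient in DNA damage repair.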
# [13] = NCI Yeast Anticancer Drug Screen. Data for the CLN2oe strain (AID 163);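 also: 0% = growth of vehicle-only control cultures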; settings: S. cerevisiae CLN2oe strain, stronger effect = higher value
# How it was run: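 Here, growth inhibition in a cell-cycle-altered yeast strain after compound exposure was quantified against vehicle control growth.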
# [14] = NCI Yeast Anticancer Drug Screen. Data for the cln2 rad14 strain (AID 165);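 also: 0% = growth equal to vehicle treated cultures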; settings: S. cerevisiae cln2 rad14 strain, stronger effect = higher value
# How it was run: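 Growth of compound-exposed yeast (cln2 rad14 genotype) measured and expressed as inhibition relative to vehicle.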
# [15] = NCI Yeast Anticancer Drug Screen. Data for the bub3 strain (AID 167); settings: S. cerevisiae bub3 mutant strain, stronger effect = higher value
# How it was run: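 Inhibition values come from growth of compound-treated mutant yeast normalised to vehicle-treated controls.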
# [16] = NCI Yeast Anticancer Drug Screen. Data for the mlh1 strain (AID 171);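 also: 0% = growth of vehicle-treated control cultures of the same strain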; settings: S. cerevisiae mlh1 strain growth inhibition, stronger effect = higher value
# How it was run: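 Here the genetically defined yeast mutant is grown with each compound, and the extent to which its growth falls below that of vehicle-exposed cells is reported.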
# [17] = at 5.0 µM (retest, dose inferred, filed as 0.5)
# [18] = at 50.0 µM (retest, dose inferred, filed as 5.0)
smiles,measurement,setting,value
Cc1ccccc1N=Cc1cc(Cl)ccc1O,growth inhibition,[1]; at 1.2 µM,-1%
same,growth inhibition,[1]; at 3.7 µM,0%
same,growth inhibition,[1]; at 11.0 µM,-1%
same,growth inhibition,[1]; at 33.0 µM,2%
same,growth inhibition,[1]; at 100.0 µM,73% (active)
same,growth inhibition,[2]; at 1.2 µM,-2%
same,growth inhibition,[2]; at 3.7 µM,-3%
same,growth inhibition,[2]; at 11.0 µM,4%
same,growth inhibition,[2]; at 33.0 µM,20%
same,growth inhibition,[2]; at 100.0 µM,92% (active)
same,growth inhibition,[3]; [17],-73%
same,growth inhibition,[3]; [18],18%
same,growth inhibition,[3]; at 50.0 µM,67%
same,growth inhibition,[4]; at 1.2 µM,-6%
same,growth inhibition,[4]; at 3.7 µM,2%
same,growth inhibition,[4]; at 11.0 µM,9%
same,growth inhibition,[4]; at 33.0 µM,23%
same,growth inhibition,[4]; at 100.0 µM,92% (active)
CCOC(=O)C(C(=O)OCC)=P(c1ccccc1)(c1ccccc1)c1ccccc1,growth inhibition,[5]; at 1.2 µM,0%
same,growth inhibition,[5]; at 3.7 µM,0%
same,growth inhibition,[5]; at 11.0 µM,2%
same,growth inhibition,[5]; at 33.0 µM,0%
same,growth inhibition,[5]; at 100.0 µM,95% (active)
same,growth inhibition,[6]; at 1.2 µM,0%
same,growth inhibition,[6]; at 3.7 µM,1%
same,growth inhibition,[6]; at 11.0 µM,1%
same,growth inhibition,[6]; at 33.0 µM,-3%
same,growth inhibition,[6]; at 100.0 µM,93% (active)
same,growth inhibition,[7]; at 1.2 µM,-2%
same,growth inhibition,[7]; at 3.7 µM,-3%
same,growth inhibition,[7]; at 11.0 µM,-2%
same,growth inhibition,[7]; at 33.0 µM,-1%
same,growth inhibition,[7]; at 100.0 µM,3%
same,growth inhibition,[8]; at 1.2 µM,0%
same,growth inhibition,[8]; at 3.7 µM,3%
same,growth inhibition,[8]; at 11.0 µM,1%
same,growth inhibition,[8]; at 33.0 µM,-6%
same,growth inhibition,[8]; at 100.0 µM,78% (active)
same,growth inhibition,[9]; at 1.2 µM,-58%
same,growth inhibition,[9]; at 3.7 µM,0%
same,growth inhibition,[9]; [17],-2%
same,growth inhibition,[9]; at 11.0 µM,-3%
same,growth inhibition,[9]; at 33.0 µM,-3%
same,growth inhibition,[9]; [18],36%
same,growth inhibition,[9]; at 50.0 µM,12.4%
same,growth inhibition,[9]; at 100.0 µM,96% (active)
same,growth inhibition,[10]; at 1.2 µM,0%
same,growth inhibition,[10]; at 3.7 µM,-1%
same,growth inhibition,[10]; [17],1%
same,growth inhibition,[10]; at 11.0 µM,0%
same,growth inhibition,[10]; at 33.0 µM,0%
same,growth inhibition,[10]; [18],16%
same,growth inhibition,[10]; at 50.0 µM,12.1%
same,growth inhibition,[10]; at 100.0 µM,98% (active)
same,growth inhibition,[11]; at 1.2 µM,0%
same,growth inhibition,[11]; at 3.7 µM,2%
same,growth inhibition,[11]; at 11.0 µM,5%
same,growth inhibition,[11]; at 33.0 µM,6%
same,growth inhibition,[11]; at 100.0 µM,93% (active)
same,growth inhibition,[12]; [17],-10%
same,growth inhibition,[12]; [18],60%
same,growth inhibition,[12]; at 50.0 µM,47%
same,growth inhibition,[13]; at 1.2 µM,0%
same,growth inhibition,[13]; at 3.7 µM,-1%
same,growth inhibition,[13]; at 11.0 µM,-1%
same,growth inhibition,[13]; at 33.0 µM,-2%
same,growth inhibition,[13]; at 100.0 µM,84% (active)
same,growth inhibition,[14]; [17],0%
same,growth inhibition,[14]; [18],-3%
same,growth inhibition,[14]; at 50.0 µM,-2.05%
same,growth inhibition,[15]; at 1.2 µM,-1%
same,growth inhibition,[15]; at 3.7 µM,1%
same,growth inhibition,[15]; [17],-3%
same,growth inhibition,[15]; at 11.0 µM,1%
same,growth inhibition,[15]; at 33.0 µM,-3%
same,growth inhibition,[15]; [18],19%
same,growth inhibition,[15]; at 50.0 µM,5%
same,growth inhibition,[15]; at 100.0 µM,93% (active)
same,growth inhibition,[1]; at 1.2 µM,-2%
same,growth inhibition,[1]; at 3.7 µM,-3%
same,growth inhibition,[1]; at 11.0 µM,-4%
same,growth inhibition,[1]; at 33.0 µM,-9%
same,growth inhibition,[1]; at 100.0 µM,95% (active)
same,growth inhibition,[2]; at 1.2 µM,0%
same,growth inhibition,[2]; at 3.7 µM,0%
same,growth inhibition,[2]; at 11.0 µM,0%
same,growth inhibition,[2]; at 33.0 µM,4%
same,growth inhibition,[2]; at 100.0 µM,94% (active)
same,growth inhibition,[3]; [17],0%
same,growth inhibition,[3]; [18],26%
same,growth inhibition,[3]; at 50.0 µM,21.1%
same,growth inhibition,[4]; at 1.2 µM,1%
same,growth inhibition,[4]; at 3.7 µM,7%
same,growth inhibition,[4]; at 11.0 µM,16%
same,growth inhibition,[4]; at 33.0 µM,12%
same,growth inhibition,[4]; at 100.0 µM,95% (active)
CC(=O)OCC1OC2OC(=O)NC2C(OC(C)=O)C1OC(C)=O (centres undefined),growth inhibition,[5]; at 1.2 µM,-3%
same,growth inhibition,[5]; at 3.7 µM,-1%
same,growth inhibition,[5]; at 11.0 µM,0%
same,growth inhibition,[5]; at 33.0 µM,1%
same,growth inhibition,[5]; at 100.0 µM,-3%
same,growth inhibition,[6]; at 1.2 µM,-3%
same,growth inhibition,[6]; at 3.7 µM,-3%
same,growth inhibition,[6]; at 11.0 µM,-2%
same,growth inhibition,[6]; at 33.0 µM,-2%
same,growth inhibition,[6]; at 100.0 µM,-1%
same,growth inhibition,[7]; at 1.2 µM,-4%
same,growth inhibition,[7]; at 3.7 µM,0%
same,growth inhibition,[7]; at 11.0 µM,-1%
same,growth inhibition,[7]; at 33.0 µM,-5%
same,growth inhibition,[7]; at 100.0 µM,-8%
same,growth inhibition,[8]; at 1.2 µM,-1%
same,growth inhibition,[8]; at 3.7 µM,-1%
same,growth inhibition,[8]; at 11.0 µM,1%
same,growth inhibition,[8]; at 33.0 µM,-4%
same,growth inhibition,[8]; at 100.0 µM,-35%
same,growth inhibition,[9]; at 1.2 µM,-5%
same,growth inhibition,[9]; at 3.7 µM,-1%
same,growth inhibition,[9]; [17],5%
same,growth inhibition,[9]; at 11.0 µM,0%
same,growth inhibition,[9]; at 33.0 µM,-1%
same,growth inhibition,[9]; [18],-1%
same,growth inhibition,[9]; at 50.0 µM,5.15%
same,growth inhibition,[9]; at 100.0 µM,0%
same,growth inhibition,[10]; at 1.2 µM,-2%
same,growth inhibition,[10]; at 3.7 µM,-2%
same,growth inhibition,[10]; [17],-7%
same,growth inhibition,[10]; at 11.0 µM,-1%
same,growth inhibition,[10]; at 33.0 µM,-1%
same,growth inhibition,[10]; [18],3%
same,growth inhibition,[10]; at 50.0 µM,10.9%
same,growth inhibition,[10]; at 100.0 µM,0%
same,growth inhibition,[11]; at 1.2 µM,-2%
same,growth inhibition,[11]; at 3.7 µM,-1%
same,growth inhibition,[11]; at 11.0 µM,-3%
same,growth inhibition,[11]; at 33.0 µM,2%
same,growth inhibition,[11]; at 100.0 µM,2%
same,growth inhibition,[12]; [17],2%
same,growth inhibition,[12]; [18],15%
same,growth inhibition,[12]; at 50.0 µM,-17.1%
same,growth inhibition,[13]; at 1.2 µM,-3%
same,growth inhibition,[13]; at 3.7 µM,2%
same,growth inhibition,[13]; at 11.0 µM,-1%
same,growth inhibition,[13]; at 33.0 µM,-4%
same,growth inhibition,[13]; at 100.0 µM,0%
same,growth inhibition,[14]; [17],-21%
same,growth inhibition,[14]; [18],44%
same,growth inhibition,[14]; at 50.0 µM,-15.3%
same,growth inhibition,[15]; at 1.2 µM,13%
same,growth inhibition,[15]; at 3.7 µM,2%
same,growth inhibition,[15]; [17],3%
same,growth inhibition,[15]; at 11.0 µM,-2%
same,growth inhibition,[15]; at 33.0 µM,1%
same,growth inhibition,[15]; [18],3%
same,growth inhibition,[15]; at 50.0 µM,-9.2%
same,growth inhibition,[15]; at 100.0 µM,-4%
same,growth inhibition,[16]; at 1.2 µM,-2%
same,growth inhibition,[16]; at 3.7 µM,-3%
same,growth inhibition,[16]; at 11.0 µM,-2%
same,growth inhibition,[16]; at 33.0 µM,-1%
same,growth inhibition,[16]; at 100.0 µM,0%
same,growth inhibition,[2]; at 1.2 µM,-3%
same,growth inhibition,[2]; at 3.7 µM,-3%
same,growth inhibition,[2]; at 11.0 µM,-2%
same,growth inhibition,[2]; at 33.0 µM,-1%
same,growth inhibition,[2]; at 100.0 µM,0%
same,growth inhibition,[3]; [17],-9%
same,growth inhibition,[3]; [18],5%
same,growth inhibition,[3]; at 50.0 µM,-7.3%
same,growth inhibition,[4]; at 1.2 µM,-3%
same,growth inhibition,[4]; at 3.7 µM,-1%
same,growth inhibition,[4]; at 11.0 µM,0%
same,growth inhibition,[4]; at 33.0 µM,-3%
same,growth inhibition,[4]; at 100.0 µM,-2%
